Measurements reported in PubChem BioAssay (NCI).
The panel holds about 83,000 compounds, 20% with a hit somewhere; the sample as a whole holds those more often.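 Cell lines were cultured in 96-well plates, exposed to a single compound concentration, and assessed for percent growth 48 hours later.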 Values without a mark were called inactive. Activity calls are given as the source filed them. Rule for the calls: active = growth percent below 10; inactive = the rest.

The molecules below were run on OVCAR-8 ovarian (assay: NCI-60 one-dose screen, 48 h (100 = growth as untreated, 0 = no growth, -100 = all killed)). Settings: 10 µM unless noted.

Point of comparison: `Nc1c(Br)cc2c(c1Br)Cc1cc(Cl)ccc1-2`, growth 96.8%. Against it:
- CC1OC(n2c3ccccc3c3c4c(c5c6ccccc6[nH]c5c32)C(=O)N(CCN[C@H]2CCC[C@@H]2N)C4=O)CC(O)C1O (stereo partly drawn) — lower, 27.7%
- Oc1ccc(-c2nnc3c4[nH]ccc4ncn23)cc1 — higher, 99.6%
- C#C[C@]1(O)CC[C@H]2[C@@H]3CC=C4c5sc(-c6cccc(Br)c6)nc5CC[C@]4(C)[C@H]3CC[C@@]21C — higher, 98.7%
- NS(=O)(=O)c1ccc(CCn2c(SCC(=O)N/N=C/c3cc4ccccc4[nH]3)nc3ccccc3c2=O)cc1 — lower, 40.5%
- CC(C)CC(=O)C(CCc1ccccn1)C(C)C (stereo not drawn) — higher, 105%
- Cc1cc(C#Cc2ccc(C(C)(C)C)cc2)ccc1-n1c(/C=C/c2c(Cl)cccc2Cl)nc2ccccc2c1=O — higher, 115%
- CCOC(=O)c1ccc(NC(=O)CSC(N)=O)cc1 — higher, 100%
- CCOCCNc1ccc(S(=O)(=O)c2ccc(N)cc2)cc1N — higher, 98.7%
- CCN(CC)CCCC(C)Nc1c(-c2ccccc2)cnc2cc(Cl)ccc12 (stereo not drawn) — lower, 71.3%
- COc1ccc(CNc2c3ccccc3nc3ccccc23)cc1F — lower, 29.4%
- CN(C)N1C(=O)c2c(Cl)c(Cl)c(Cl)c(Cl)c2C1=O — higher, 105%
- Nc1c(C(=O)C[C@@H](N)CO)ccc2c1C(=O)CCO2 — lower, 35.8%
- C=C1C(=O)O[C@H]2[C@H]1CC/C(COC(=O)NCc1ccc(Cn3c(=O)sn(CCCl)c3=O)cc1)=C\CC[C@@]1(C)O[C@@H]21 — lower, 92.1%
- O=C1/C(=C/N2N=C(c3ccc(Cl)cc3)CC2c2ccccc2O)SC(=S)N1c1cccc(C(F)(F)F)c1 (stereo not drawn) — lower, 59.7%
- COc1cnc2c(c1)C(=O)c1c-2n(CCCN2CCN(C)CC2)c(=O)c2cc(Cl)ccc12 — lower, 31%
- C[C@H](NC(=O)c1snnc1C1CC1)c1c(F)cccc1Cl — higher, 104%
- CC(C)(C)c1ccc(OC(=O)Nc2ccccc2)cc1 — higher, 105%
- N/C(=N\OC(=O)c1ccccc1)C(C(=O)NOC(=O)c1ccccc1)C1CCCCC1 (stereo not drawn) — lower, 65.8%
- CC(C)c1ccc2c(c1)CCC1C2CCCC1(C)NCc1ccccc1 (stereo not drawn) — lower, 91.5%
- Cc1ccncc1NC=O — higher, 104%
- Nc1c(N)c2ccccc2c2ccccc12 — higher, 99.1%
- O=C1/C(=C/c2cc(F)cc(F)c2)Cc2cc(F)cc(F)c21 — higher, 111%
- CNC(=O)c1c(NC(=O)c2ccc(C(C)C)cc2)sc2c1CCC(=O)C2 — lower, 11%
- COc1cc(C2CC(c3ccccc3)=NN2C=O)ccc1Oc1ccnc2cc(Cl)ccc12 (stereo not drawn) — lower, 38.7%
- CC(=O)NC1C(O[C@H]2C[C@H]3[C@@H]4CC=C5C[C@@H](O)CC[C@]5(C)[C@H]4CC[C@]3(C)[C@H]2[C@H](C)C(=O)CCC(C)C)OCC(O)C1O (stereo partly drawn) — lower, 66.3%
- Cc1csc(N/N=C/c2ccncc2)n1 — higher, 97.7%
- COc1ccc(-c2cnc(-c3ccncc3-c3cccc(OC)c3)o2)cc1 — lower, 26%
- C#Cc1cccc(Nc2nc3cc([N+](=O)[O-])ccc3nc2Nc2ccc(O)cc2)c1 — lower, 18.3%
- COc1cccc(-c2nc3sccn3c2-c2ccnc(NCCN3CCCN(C)S3(=O)=O)n2)c1 — higher, 98.6%

For `O=C1NN(C(=O)c2ccccc2)C(c2ccc(Cl)c(Cl)c2)=C/C1=C\c1ccccc1[N+](=O)[O-]`, the growth was 30.3% [6.75 µM].

`CC(=O)O[C@@H]1CC2C(C)(C)CCCC2(C)C2=C1C(=O)C(C(C)C)=CC2=O` (stereo partly drawn) was tested, and the growth was -2.03% (active).
With `Clc1ccc(-c2cnc3c(-c4ccnc(N5CCNCC5)c4)cnn3c2)cc1` the growth was 1.08% (active).
In the case of `O=C(Nc1ccc(Cl)cc1)c1cc(-c2ccc(Cl)cc2)c2sc(=O)[nH]c2n1`, the growth is reported as 4.75% (active).
With `COc1cnc2c(c1)C(=O)c1c-2n(CCCN2CCNCC2)c(=O)c2cc(Cl)ccc12` the growth was -58.9% (active).
In the case of `CO[C@H](C(=O)[C@@H](O)[C@@H](C)O)[C@@H]1Cc2cc3cc(O[C@H]4C[C@@H](O[C@H]5C[C@@H](O)[C@H](O)C(C)O5)[C@H](O)C(C)O4)c(C)c(O)c3c(O)c2C(=O)[C@H]1O[C@H]1C[C@@H](O[C@H]2C[C@@H](O[C@H]3C[C@](C)(O)C(=O)C(C)O3)[C@@H](O)C(C)O2)[C@H](O)C(C)O1` (stereo partly drawn), the growth is reported as 2.48% (active).
With `COc1cc(-c2nc(-c3ccc(-c4nc5ccc(F)cc5[nH]4)cc3)no2)cc(OC)c1OC` the growth was 5.86% (active).
With `O=C(CCl)Nc1ccc2c(c1)C(=O)c1ccccc1C2=O` the growth was -27.3% (active).
